From PubChem BioAssay (NCI)
This is part of a sample that, as a whole, favours compounds with a hit. Of some 79,000 tested, about 15% had one in any assay. A number with no mark means an inactive call. Active and inactive are the calls of the source. No stated cut-off is given here; in the data, active means growth inhibition above about 70%; inactive means the rest.

Assay: NCI Yeast Anticancer Drug Screen. Data for the rad14 strain (AID 159);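 further: 0% = growth of vehicle-treated control cultures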
Settings: S. cerevisiae rad14 strain growth inhibition, active compounds read high
Protocol: Growth inhibition of yeast strains with defined genetic alterations is measured as a screen for potential anti-cancer activity. Selected strains with alterations in DNA damage repair or cell cycle control were exposed to compounds and growth inhibition was measured relative to vehicle treated controls. The strain used in this assay is rad14

| SMILES | growth inhibition (at 1.2 µM) | growth inhibition (at 3.7 µM) | growth inhibition (at 11.0 µM) | growth inhibition (at 33.0 µM) | growth inhibition (at 100.0 µM) |
| --- | --- | --- | --- | --- | --- |
| CCC[CH2][Sn]([CH2]CCC)([CH2]CCC)/[C](=C/[Si](C)(C)c1ccccc1)c1ccc2c(c1)OCO2 | 1% | 24% | 95% (active) | 93% (active) | 93% (active) |
| CCCCN(CCCC)c1ccc(N=Nc2ccc(S(=O)(=O)O)cc2)cc1 | -5% | 8% | 38% | 97% (active) | 97% (active) |
| N#CC1OB(O)c2ccccc21 (stereo not given) | -3% | 0% | -2% | -2% | 1% |
| Nc1cc2c(cc1N)-c1ccccc1C2=O | -1% | 3% | 8% | 26% | 97% (active) |
| O=C(CCCN1CCC(Nc2ccc(F)cc2)(c2nnnn2C2CCCCC2)CC1)c1ccc(F)cc1 | -5% | -8% | -10% | 9% | 85% (active) |
| COc1cc2c(cc1OC)[C@@H](Nc1ccc(C#N)cc1)C1COC(=O)[C@@H]1C2c1cc(OC)c(O)c(OC)c1 (stereo not given in full) | -12% | -8% | 0% | 22% | 81% (active) |
| CN(C)CCCn1c2c3ccccc3ccc2c2oc(=O)c3ccccc3c21 | -6% | 10% | 30% | 83% (active) | 98% (active) |
| CCOP(=O)(OCC)/C(C#N)=C\c1cccc2ccccc12 | -8% | -13% | -25% | 87% (active) | 97% (active) |
